The supplement of paper PMC12669032

Key:
Experiment in all cases: growth AUC relative to DMSO control (median of replicates) (fraction); higher = more growth (less inhibition), active = hit call of the paper
Conditions in all cases: 20 µM; 24 h;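 active = AUC reduced over 20% with Padj below 0.05 in at least 2 of 3 replicates; inactive = otherwise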
Coprococcus comes = system: Coprococcus comes
How it was run: (§1)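 In round-bottom 96-well plates sealed with pierced gas-permeable seals, gut bacterial monocultures in mGAM were grown anaerobically at 37 °C from OD600 0.05 with 20 µM compound (1% DMSO). OD600 readings were taken hourly for 24 h, and the minimum OD was set to 0. Area under the growth curve was then normalised to the plate median of solvent-only wells, or to row and column medians on the industrial chemical plate. The value given is the median of three biological replicates grown on separate days.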

Escherichia coli ED1a = system: Escherichia coli ED1a
How it was run: as §1

Escherichia coli IAI1 = system: Escherichia coli IAI1
How it was run: as §1

Eubacterium rectale = system: Eubacterium rectale
How it was run: as §1

[1] = system: Fusobacterium nucleatum subsp. animalis
How it was run: as §1

Lactobacillus gasseri = system: Lactobacillus gasseri
How it was run: as §1

Lactobacillus paracasei = system: Lactobacillus paracasei
How it was run: as §1

Odoribacter splanchnicus = system: Odoribacter splanchnicus
How it was run: as §1

[2] = system: Parabacteroides distasonis
How it was run: as §1

Parabacteroides merdae = system: Parabacteroides merdae
How it was run: as §1

Roseburia intestinalis = system: Roseburia intestinalis
How it was run: as §1

Streptococcus salivarius = system: Streptococcus salivarius
How it was run: as §1

Measured: growth AUC

CCC(C)Nc1c([N+](=O)[O-])cc(C(C)(C)C)cc1[N+](=O)[O-] (stereo not drawn)
inactive: Coprococcus comes 0.975 | Escherichia coli ED1a 1.01 | Escherichia coli IAI1 0.939 | Eubacterium rectale 0.995 | [1] 1.02 | Lactobacillus gasseri 0.938 | Lactobacillus paracasei 1.01 | Odoribacter splanchnicus 1.02 | [2] 0.919 | Parabacteroides merdae 0.966 | Roseburia intestinalis 0.927 | Streptococcus salivarius 1.04

CN(C)C(=O)C(c1ccccc1)c1ccccc1
inactive: Coprococcus comes 0.974 | Escherichia coli ED1a 0.98 | Escherichia coli IAI1 0.977 | Eubacterium rectale 1.11 | [1] 0.975 | Lactobacillus gasseri 1 | Lactobacillus paracasei 0.887 | Odoribacter splanchnicus 0.957 | [2] 1 | Parabacteroides merdae 1 | Roseburia intestinalis 0.964 | Streptococcus salivarius 0.995

S=C1NCCN1
inactive: Coprococcus comes 1.02 | Escherichia coli ED1a 1.01 | Escherichia coli IAI1 1.01 | Eubacterium rectale 1.04 | [1] 1.08 | Lactobacillus gasseri 1.02 | Lactobacillus paracasei 0.923 | Odoribacter splanchnicus 1.04 | [2] 1.05 | Parabacteroides merdae 1.04 | Roseburia intestinalis 1.01 | Streptococcus salivarius 0.992

BrCCBr
inactive: Coprococcus comes 1.03 | Escherichia coli ED1a 1.03 | Escherichia coli IAI1 1.01 | Eubacterium rectale 1.06 | [1] 1.01 | Lactobacillus gasseri 1.03 | Lactobacillus paracasei 1 | Odoribacter splanchnicus 1.06 | [2] 1.04 | Parabacteroides merdae 0.99 | Roseburia intestinalis 1.06 | Streptococcus salivarius 1.01

CN1COCN(Cc2cnc(Cl)s2)/C1=N/[N+](=O)[O-]
inactive: Coprococcus comes 0.965 | Escherichia coli ED1a 0.987 | Escherichia coli IAI1 0.97 | Eubacterium rectale 0.953 | [1] 0.958 | Lactobacillus gasseri 1.04 | Lactobacillus paracasei 0.913 | Odoribacter splanchnicus 0.999 | [2] 0.991 | Parabacteroides merdae 0.994 | Roseburia intestinalis 0.952 | Streptococcus salivarius 1.02

C1=Cc2cccc3cccc1c23
inactive: Coprococcus comes 1.01 | Escherichia coli ED1a 1.02 | Escherichia coli IAI1 1.01 | Eubacterium rectale 0.988 | [1] 1.02 | Lactobacillus gasseri 0.975 | Lactobacillus paracasei 1.04 | Odoribacter splanchnicus 0.99 | [2] 0.889 | Parabacteroides merdae 1.02 | Roseburia intestinalis 0.987 | Streptococcus salivarius 0.98

COP(=O)(OC)OC=C(Cl)Cl
inactive: Coprococcus comes 1.03 | Escherichia coli ED1a 1.01 | Escherichia coli IAI1 1.02 | Eubacterium rectale 1.04 | [1] 1.09 | Lactobacillus gasseri 0.912 | Lactobacillus paracasei 1.04 | Odoribacter splanchnicus 1.01 | [2] 1.05 | Parabacteroides merdae 1.01 | Roseburia intestinalis 0.985 | Streptococcus salivarius 1.03

CC1CCCCC1NC(=O)Nc1ccccc1 (mixture of isomers)
inactive: Coprococcus comes 0.989 | Escherichia coli ED1a 0.995 | Escherichia coli IAI1 0.972 | Eubacterium rectale 0.942 | [1] 0.999 | Lactobacillus gasseri 1.01 | Lactobacillus paracasei 0.926 | Odoribacter splanchnicus 1.01 | [2] 0.982 | Parabacteroides merdae 0.986 | Roseburia intestinalis 0.985 | Streptococcus salivarius 1.02

CC(C)N1C(=O)N(c2ccccc2)CSC1=NC(C)(C)C
inactive: Coprococcus comes 0.943 | Escherichia coli ED1a 0.967 | Escherichia coli IAI1 1.02 | Eubacterium rectale 0.956 | [1] 0.966 | Lactobacillus gasseri 0.963 | Lactobacillus paracasei 1.03 | Odoribacter splanchnicus 1.02 | [2] 0.946 | Parabacteroides merdae 0.997 | Roseburia intestinalis 1.02 | Streptococcus salivarius 0.953

Nc1c(Cl)c(F)nc(OCC(=O)O)c1Cl
inactive: Coprococcus comes 0.99 | Escherichia coli ED1a 0.992 | Escherichia coli IAI1 1.03 | Eubacterium rectale 0.918 | [1] 0.971 | Lactobacillus gasseri 1.11 | Lactobacillus paracasei 1.16 | Odoribacter splanchnicus 1 | [2] 0.972 | Parabacteroides merdae 1.01 | Roseburia intestinalis 1 | Streptococcus salivarius 1

CC(C)(C)C(O)/C(=C/c1ccc(Cl)cc1Cl)n1cncn1 (mixture of isomers)
inactive: Coprococcus comes 0.959 | Escherichia coli ED1a 0.983 | Escherichia coli IAI1 0.979 | Eubacterium rectale 0.992 | [1] 1 | Lactobacillus gasseri 0.836 | Lactobacillus paracasei 0.997 | Odoribacter splanchnicus 0.86 | [2] 0.938 | Parabacteroides merdae 0.907 | Roseburia intestinalis 0.929 | Streptococcus salivarius 0.945

CNC(=O)Oc1cccc2c1OC(C)(C)C2O (stereo not drawn)
inactive: Coprococcus comes 1.05 | Escherichia coli ED1a 1.01 | Escherichia coli IAI1 1.01 | Eubacterium rectale 1.05 | [1] 1.15 | Lactobacillus gasseri 0.862 | Lactobacillus paracasei 1.11 | Odoribacter splanchnicus 1.02 | [2] 0.88 | Parabacteroides merdae 1.09 | Roseburia intestinalis 0.979 | Streptococcus salivarius 1.02

O=C(O)C(F)(F)C(F)(F)C(F)(F)C(F)(F)C(F)(F)C(F)(F)C(F)(F)F
inactive: Coprococcus comes 1.02 | Escherichia coli ED1a 1 | Escherichia coli IAI1 0.998 | Eubacterium rectale 1 | [1] 1 | Lactobacillus gasseri 1.01 | Lactobacillus paracasei 0.966 | Odoribacter splanchnicus 0.979 | [2] 0.934 | Parabacteroides merdae 1 | Roseburia intestinalis 1 | Streptococcus salivarius 1.01

CCCN(CCC)N=O
inactive: Coprococcus comes 1.02 | Escherichia coli ED1a 1.03 | Escherichia coli IAI1 1 | Eubacterium rectale 0.979 | [1] 0.989 | Lactobacillus gasseri 0.956 | Lactobacillus paracasei 0.984 | Odoribacter splanchnicus 1.06 | [2] 1.11 | Parabacteroides merdae 1.03 | Roseburia intestinalis 0.988 | Streptococcus salivarius 0.967

CC1(C)CC/C(=C\c2ccc(Cl)cc2)C1(O)Cn1cncn1 (stereo not drawn)
inactive: Coprococcus comes 0.974 | Escherichia coli ED1a 0.999 | Escherichia coli IAI1 0.98 | Eubacterium rectale 0.986 | [1] 0.97 | Lactobacillus gasseri 0.935 | Lactobacillus paracasei 0.955 | Odoribacter splanchnicus 1.04 | [2] 0.964 | Parabacteroides merdae 0.967 | Roseburia intestinalis 1.02 | Streptococcus salivarius 0.993

COP(=O)(OC)O/C(C)=C/C(=O)N(C)C
inactive: Coprococcus comes 1 | Escherichia coli ED1a 1 | Escherichia coli IAI1 0.997 | Eubacterium rectale 1.01 | [1] 0.937 | Lactobacillus gasseri 1.08 | Lactobacillus paracasei 1.06 | Odoribacter splanchnicus 0.972 | [2] 0.905 | Parabacteroides merdae 0.994 | Roseburia intestinalis 0.988 | Streptococcus salivarius 0.984

CC1(C)C(C=C(Cl)Cl)C1C(=O)OCc1cccc(Oc2ccccc2)c1 (mixture of isomers)
inactive: Coprococcus comes 0.964 | Escherichia coli ED1a 1.02 | Escherichia coli IAI1 0.98 | Eubacterium rectale 0.911 | [1] 0.954 | Lactobacillus gasseri 0.864 | Lactobacillus paracasei 1.01 | Odoribacter splanchnicus 0.977 | [2] 1 | Parabacteroides merdae 0.951 | Roseburia intestinalis 0.921 | Streptococcus salivarius 0.979

Cc1c(F)c(F)c(COC(=O)[C@@H]2[C@H](/C=C(\Cl)C(F)(F)F)C2(C)C)c(F)c1F (mixture of isomers)
inactive: Coprococcus comes 0.956 | Escherichia coli ED1a 1 | Escherichia coli IAI1 0.993 | Eubacterium rectale 1.01 | [1] 1 | Lactobacillus gasseri 0.897 | Lactobacillus paracasei 0.956 | Odoribacter splanchnicus 1.04 | [2] 0.976 | Parabacteroides merdae 0.994 | Roseburia intestinalis 0.986 | Streptococcus salivarius 0.993

O=[N+]([O-])c1ccc(Oc2ccc(Cl)cc2Cl)cc1
active: [2] 0.655
inactive: Coprococcus comes 0.988 | Escherichia coli ED1a 0.99 | Escherichia coli IAI1 0.983 | Eubacterium rectale 1.07 | [1] 1 | Lactobacillus gasseri 0.789 | Lactobacillus paracasei 0.976 | Odoribacter splanchnicus 0.946 | Parabacteroides merdae 0.967 | Roseburia intestinalis 0.967 | Streptococcus salivarius 0.981

COP(=O)(OC)O/C(=C\Cl)c1ccc(Cl)cc1Cl
inactive: Coprococcus comes 1.06 | Escherichia coli ED1a 1.01 | Escherichia coli IAI1 1 | Eubacterium rectale 1.09 | [1] 1.09 | Lactobacillus gasseri 0.97 | Lactobacillus paracasei 1.02 | Odoribacter splanchnicus 1.02 | [2] 0.957 | Parabacteroides merdae 1.01 | Roseburia intestinalis 1.03 | Streptococcus salivarius 1

COC(=O)NC(=S)Nc1ccccc1NC(=S)NC(=O)OC
inactive: Coprococcus comes 0.93 | Escherichia coli ED1a 0.995 | Escherichia coli IAI1 0.996 | Eubacterium rectale 1.14 | [1] 1.12 | Lactobacillus gasseri 0.835 | Lactobacillus paracasei 1.01 | Odoribacter splanchnicus 1.05 | [2] 0.944 | Parabacteroides merdae 1.03 | Roseburia intestinalis 0.979 | Streptococcus salivarius 0.98

COC(=O)c1ccccc1CS(=O)(=O)NC(=O)Nc1nc(OC)cc(OC)n1
inactive: Coprococcus comes 1.02 | Escherichia coli ED1a 0.974 | Escherichia coli IAI1 0.978 | Eubacterium rectale 0.998 | [1] 0.999 | Lactobacillus gasseri 0.996 | Lactobacillus paracasei 1 | Odoribacter splanchnicus 1.02 | [2] 0.998 | Parabacteroides merdae 1 | Roseburia intestinalis 0.964 | Streptococcus salivarius 1.01

Clc1ccc(Cl)cc1
inactive: Coprococcus comes 0.985 | Escherichia coli ED1a 1 | Escherichia coli IAI1 1 | Eubacterium rectale 1.05 | [1] 1.1 | Lactobacillus gasseri 0.981 | Lactobacillus paracasei 0.936 | Odoribacter splanchnicus 1.03 | [2] 0.999 | Parabacteroides merdae 1.02 | Roseburia intestinalis 1.01 | Streptococcus salivarius 1.02

CCOP(=S)(OCC)Oc1nc(Cl)c(Cl)cc1Cl
inactive: Coprococcus comes 0.995 | Escherichia coli ED1a 1.02 | Escherichia coli IAI1 1.01 | Eubacterium rectale 1.11 | [1] 0.982 | Lactobacillus gasseri 0.992 | Lactobacillus paracasei 0.993 | Odoribacter splanchnicus 1 | [2] 0.963 | Parabacteroides merdae 0.96 | Roseburia intestinalis 1.01 | Streptococcus salivarius 1.06
